From PubChem BioAssay (NCATS) come the findings set out here.

Active and inactive are the calls of the source. The call rests on the fitted dose curve; in most records, active means well fitted curve in the direction sought with a large enough effect; inconclusive means small, poorly fitted or top-dose-only effect, or another doubt; inactive means no such curve, though single readings can be large or run the other way.

This test deals with alpha-glucosidase (Oryza sativa, rice) (UniProt Q653V4). The test can be described thus: Counterscreen for Glucocerebrosidase Inhibitors: qHTS Assay for Rice alpha-Glucosidase at pH 5.0 (AID 997). As to conditions: rice alpha-glucosidase enzyme activity; series mostly up to 76.9 µM. An excerpt:
NIH Chemical Genomics Center [NCGC]
NIH Molecular Libraries Screening Centers Network [MLSCN]
PI Name: Zheng, Wei [NIH]
Alpha-glucosidase is responsible for hydrolysis of terminal, non-reducing 1,4-linked alpha-D-glucose residues with release of alpha-D-glucose. It is a lysosomal hydrolase that is required for the degradation of a small percentage (1-3%) of cellular glycogen in human. Deficiency of this enzyme results in glycogen-storage disease type II (GSDII), also referred to as Pompe disease, an autosomal recessive disorder. Structurally normal glycogen is accumulated in lysosomes and cytoplasm in affected patients, primarily in muscle tissues. Excessive glycogen storage within lysosomes may interrupt normal functioning of other organelles and leads to cellular injury. In turn, this leads to enlargement and dysfunction of the entire organ involved (eg, cardiomyopathy and muscle weakness).
It has reported that the improper folding and trafficking of alpha-glucosidase resulted from the genetic mutations may account for a significant number of Prope patients. […] We optimized this alpha-glucosidase assay in 1536-well plate format for identifying the novel small molecule inhibitors with the structures other than the sugar analogs in order to develop the new pharmacological chaperones.
NCGC Assay Protocol Summary:
This is a fluorogenic enzyme assay with 4-methylumbelliferyl-alpha-D-pyranoside as the substrate and rice alpha-glucosidase as the enzyme preparation. Upon the hydrolysis of this fluorogenic substrate, the resulting product, 1. 4-methyllumbelliferone, can be excited at 365 nm and emits at 440 nm which can be detected by a standard fluorescence plate reader. Data were normalized to the controls for basal activity (without enzyme) and 100% activity (with enzyme). In the AC50 values were determined from concentration-response data modeled with the standard Hill equation.
Assay buffer: 50 mM citric acid, 0.005% Tween-20, pH 5.0. (pH 5.0 is an optimal condition for this enzyme assay)
1536-well assay protocol for the human alpha-glucosidase:
(1) Add 2 ul/well of enzyme (4 nM final)
(2) Add 23 nL compounds in DMSO solution. The final titration was 0.7 nM to 77 uM.
(3) Add 1 ul of substrate (400 uM final)
(4) Incubate at room temperature for 20 min.
(5) Add 2 ul stop solution (1M NaOH and 1M Glycine mixture, pH 10)
(6) Detect the assay plate in a ViewLux plate reader (PerkinElmer) with Ex=365 nm and Em=440nm.
Keywords: Alpha-glucosidase, Prope Disease, pharmacological chaperone, chaperone therapy, high throughput screening, alpha-glucosidase inhibitor, MLSMR, MLSCN, NIH Roadmap, qHTS and NCGC
Turning to `CN(N=O)c1cc(O)ccc1O`, the call was inactive.
To `CCCn1c(=O)c2[nH]c(C3CCCC3)nc2n(CCCOC(=O)c2ccc(S(=O)(=O)F)cc2)c1=O` belongs “inactive”; to `Cc1c2ccncc2c(C)c2c1[nH]c1ccccc12`, “inactive”.
To `CCS(=O)(=O)Nc1cccc(C(=C2CCCCC2)c2cnc[nH]2)c1` belongs “inactive”.
In the case of `O=S1(=O)N(CCN2CC=C(c3c[nH]c4cc(F)ccc34)CC2)c2cccc3c2N1CCC3`, the outcome was inactive.
For the compound `NC(=O)CI`, the compound was called inactive.
For the compound `OCc1cnc[nH]1`, the outcome was inactive.
Take `COc1ccc2[nH]c3c(c2c1)CCNC3`: the call was inactive.
To `COc1ccc2c(c1)/C(=C/c1cnc[nH]1)C(=O)N2` belongs “inactive”; to `O=[N+]([O-])c1ccc2nc(N3CCNCC3)ccc2c1`, “inactive”.
As to `Clc1cc(I)cc(Cl)c1NC1=NCCN1`, the compound was called inactive.
On to `CNC(=O)OCC[N+](C)(C)C`, for which the outcome was inactive.
To `O=C(O)c1cc[c]([Hg][Cl])cc1` belongs “inactive”; to `CC(=O)NBr`, “inactive”; to `CCCN(CCC)C1Cc2cc(OC)c(OC)cc2C1`, “inactive”.
To `O=c1c2ccccc2[se]n1-c1ccccc1` belongs “inactive”; to `O=[N+]([O-])c1cc(O)c(O)c([N+](=O)[O-])c1`, “inactive”.
With `CN1CCC(c2c[nH]c3ccc(O)cc23)CC1`, the call was inactive.
Take `C[C@H](N)CN1CCc2ccc(Br)cc21`: the compound was classed as inactive.
The value for `N#CC(C#N)=Cc1cc(O)c(O)c(O)c1` was “inactive”.
To `O=C1C=CC(=O)C=C1` belongs “inactive”; to `NCCCP(=O)(O)O`, “inactive”.
To `Cc1sc2ccccc2c1CC1=NCCN1` belongs “inactive”; to `CCCn1c(C)c(C(=O)c2ccc3ccccc3c2)c2ccccc21`, “inactive”; to `NC(=O)COc1c(F)cc(SCCNS(=O)(=O)c2ccccc2)cc1F`, “inactive”.
As for `C[C@@H]1[C@@H]2Cc3ccc(O)cc3[C@@]1(C)CCN2CC1CC1`, the compound was classed as inactive.
Regarding `c1ccc2cc(CC3=NCCN3)ccc2c1`, the outcome was inactive.
To `CN1CCc2cc(O)cc3c2[C@H]1Cc1ccc(O)c(O)c1-3` belongs “inactive”.
Consider `c1ccc2c(c1)[I+]c1ccccc1-2`, for which the compound was classed as inactive.
Turning to `C[N+]1(C)CCN(c2ccccc2)CC1`, the compound was called inactive.
Turning to `C[N+]1(C)[C@@H]2CC[C@H]1CC(OC(=O)c1c[nH]c3ccccc13)C2` (stereo not given in full), the compound was called inactive.
Consider `Cc1[nH]c2ccc(O)cc2c1CCN`, for which the compound was classed as inactive.
On to `CC(C)NP(=O)(NC(C)C)OP(=O)(NC(C)C)NC(C)C`, for which the outcome was inactive.
For `CN(N=O)c1ccc(O)c(O)c1`, the outcome was inactive.
The value for `N[C@@H](Cn1oc(=O)[nH]c1=O)C(=O)O` was “inactive”; that for `C[C@@H]1O[C@H](C[N+](C)(C)C)CS1` was “inactive”.
On to `c1ccc2c(N3CCNCC3)cccc2c1`, for which the compound was called inactive.
`NNC(N)=O`: the compound was called inactive.
The value for `CCCN(CCC)[C@@H]1CCc2cccc(O)c2C1` was “inactive”; that for `N#CCCN` was “inactive”.
